According to PubChem BioAssay (NCI):
About 83,000 compounds went through this panel and 20% of them were active in at least one assay; those are over-represented in the sample as a whole.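 48-hour exposure, single concentration, 96-well plates; percent growth endpoint where 0 means no net growth. Active: below 10.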 A number with no mark means an inactive call. Activity calls are given as the source filed them.

Test system: HOP-92 NSCLC
Assay: NCI-60 one-dose screen, 48 h (100 = growth as untreated, 0 = no growth, -100 = all killed)
Conditions: 10 µM unless noted

Compound	growth
N#Cc1ccc(-c2ccc(-c3cccs3)o2)cc1F	50.5%
O=C(Nc1cccc(-n2ccc3c(NC(=O)c4ccccc4)nccc32)c1)c1ccc(Cl)c(Cl)c1	-31.9% (active)
COc1cc(OC)cc(-c2ccc(-c3ccc(C(=N)N)s3)s2)c1	-71% (active)
COc1ccc(-c2cc(-c3cc4ccccc4oc3=O)n(-c3ccccc3)n2)cc1	67%
O=C1c2cccc3cccc(c23)C(=O)N1CCCCCCCCCCN1C(=O)c2cccc3cccc(c23)C1=O	108%
O=C(CCCN1CCC(O)(c2ccc(Br)cc2)CC1)c1ccc(F)cc1	98.9%
O=C(c1ccc(OCCN2CCCCC2)cc1)c1c(-c2ccc(O)cc2)sc2cc(O)ccc12	66.7%
CCCCCc1c(C)[nH]c(/C=C2\N=C(c3ccc[nH]3)C=C2Oc2ccc(OC)cc2)c1C	-12.6% [100 µM] (active)
ClCCn1cnc2c(SCc3ccccc3Cl)ncnc21	62.3%
O=C(N/N=C/c1ccc([N+](=O)[O-])o1)c1ccc(O)cc1	103%
CCS(=O)(=O)Nc1cccc(Nc2c3cccc(C)c3nc3c(C)cccc23)c1OC	-11.8% (active)
CCN(C(=O)CCl)C(C)(C)C(SSSC(c1ccc(Cl)cc1)C(C)(C)N(CC)C(=O)CCl)c1ccc(Cl)cc1 (configuration not stated)	47%
CCOC(=O)C(CCCCC(NC(C)=O)(C(=O)OCC)C(=O)OCC)(NC(C)=O)C(=O)OCC	94.9%
COc1ccc(-n2nc(C(=O)Nc3ccc(F)cc3)nc2-c2cc(OC)c(OC)c(OC)c2)cc1	91.2%
ClC1=NC(Cl)C(Cl)=N/C1=N\c1ncn[nH]1 (configuration not stated)	-60% (active)
COc1cc2c(cc1OC)-c1cc(OC)c(OC)cc1C(CN(C)C)C2 (configuration not stated)	21.4% [100 µM]
COc1ccc(/C=N/NC(N)=S)c(OC)n1	113%
CC(C)(C)c1cc(C[P+](c2ccccc2)(c2ccccc2)c2ccccc2)cc(C(C)(C)C)c1O	-32.6% (active)
FC(F)(F)c1cc(-c2nnc3n2N=C(Cl)CS3)cc(C(F)(F)F)c1	102%

Test system: NCI-H522 lung
Assay: as above
Conditions: 10 µM unless noted

Compound	growth [%]
O=C(Nc1cccc(Cl)c1)Nc1ccccc1Cl	42.6
COc1ccc2nc3ccccc3c(NCc3ccc(C)cc3)c2c1	26.4
Oc1ccc(-c2nnc3c4[nH]ccc4ncn23)cc1	81.5
